Experimental data taken from PubChem BioAssay (Tox21).
Values joined by “and” are separate entries in the source; they are usually repeats but may differ in a detail not shown here. Equal values may be shown once. Inconclusive results are not listed. Some compounds were tested as several samples or in several runs, with calls that do not always agree. Active and inactive are the calls of the source. Unless noted, calls come from the whole dose curve; as a rule, active = well fitted curve in the direction sought with a large enough effect in the repeat runs; inconclusive = weak or mixed curves; inactive = no such curve, though single readings can be large; an effect the other way counts as inactive or inconclusive.

What was measured:
[1] = A CellTox Green Cytotoxicity Assay to monitor cytotoxicity in HEK293 cells - 32 hour (AID 1224881); note: nearly all actives have a fitted effect of over 40% in size; note: potency is the fitted concentration of half-maximal effect
How it was run: (§1)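 Homogeneous no-lysis format: HEK293 cell suspension mixed with CellTox Green reagent, seeded, incubated 5 h at 37 C/5% CO2, then dosed by pintool with compound in DMSO.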

[2] = A CellTox Green Cytotoxicity Assay to monitor cytotoxicity in HepG2 cells - 0 hour (AID 1224882); note: nearly all actives have a fitted effect of over 35% in size
How it was run: (§2)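 Fluorescent DNA-binding dye, 600 HepG2 cells/well, 5 h preincubation then compound in DMSO; same plates read at 0–40 h, 37 C.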

[3] = A CellTox Green Cytotoxicity Assay to monitor cytotoxicity in HepG2 cells - 32 hour (AID 1224883); note: nearly all actives have a fitted effect of over 50% in size; note: potency is the fitted concentration of half-maximal effect
How it was run: as §2

[4] = A CellTox Green Cytotoxicity Assay to monitor cytotoxicity in HEK293 cells - 8 hour (AID 1224884); note: nearly all actives have a fitted effect of over 35% in size
How it was run: as §1

[5] = qHTS RealTime-Glo MT Cell Viability Assay in HepG2 cells - 16 hour (AID 1224885); note: nearly all actives have a fitted effect of over 50% in size
How it was run: (§3)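 Cell number in HepG2 cultures estimated from NanoLuc luminescence generated by metabolic reduction of a prosubstrate by living cells. The homogeneous, nonlytic format allowed repeated reads at 0, 8, 16, 24, 32 and 40 h of compound exposure.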

[6] = qHTS RealTime-Glo MT Cell Viability Assay in HEK293 cells - 24 hour (AID 1224886); note: nearly all actives have a fitted effect of over 50% in size; note: potency is the fitted concentration of half-maximal effect
How it was run: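 Homogeneous bioluminescent viability format in HEK293 cells (600 cells/well). Following 5 h at 37 C/5% CO2, 23 nL compound was pintooled; the signal was measured repeatedly during 40 h incubation.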

[7] = qHTS RealTime-Glo MT Cell Viability Assay in HEK293 cells - 8 hour (AID 1224887); note: nearly all actives have a fitted effect of over 50% in size; note: potency is the fitted concentration of half-maximal effect
How it was run: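 Measured as luminescence from the same continuously cultured HEK293 wells at successive time points (0, 8, 16, 24, 32, 40 h) after compound addition. Reagent present from seeding; dosing at 5 h; incubation 37 C.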

[8] = qHTS RealTime-Glo MT Cell Viability Assay in HepG2 cells - 0 hour (AID 1224889); note: nearly all actives have a fitted effect of over 50% in size; note: potency is the fitted concentration of half-maximal effect
How it was run: as §3

[9] = A CellTox Green Cytotoxicity Assay to monitor cytotoxicity in HepG2 cells - 8 hour (AID 1224890); note: nearly all actives have a fitted effect of over 45% in size; note: potency is the fitted concentration of half-maximal effect
How it was run: as §2

[10] = qHTS assay to identify small molecule antagonists of the estrogen receptor alpha (ER-alpha) signaling pathway using the BG1 cell line in the presence of 0.1 nM 17-beta-estradiol - cell viability counter screen (AID 1259241); note: nearly all actives have a fitted effect of over 40% in size
How it was run: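 VM7Luc4E2, 4,000 cells/well, phenol red-free medium + 10% charcoal-stripped FBS; 24 hr plating; cpd + 0.1 nM E2 final, 22 hr 37C/5% CO2; CellTiter-Fluor 30 min, fluorescence.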

[11] = qHTS assay to identify small molecule antagonists of the androgen receptor (AR) signaling pathway using the MDA cell line in the presence of 0.5 nM R1881 - cell viability counter screen (AID 1259242); note: nearly all actives have a fitted effect of over 45% in size
How it was run: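 Human breast carcinoma MDA-kb2 cells, cultured without CO2, receive compounds alongside 0.5 nM (final) R1881 agonist. After 16 hr at 37C, viability is taken as live-cell protease signal.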

[12] = qHTS assay to identify small molecule phospholipidosis (PLD) inducers (AID 1259344; active = well fitted curve in the direction sought with a large enough effect; an effect the other way counts as inactive or inconclusive)
How it was run: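 Cells (HepG2, 900 per well) attach for 4 h, receive LipidTOX Red and compound together, incubate 24 h at 37 C, are fixed 30 min with paraformaldehyde/Hoechst, then imaged at one site per well.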

[13] = qHTS assay to identify small molecule HDAC inhibitors (AID 1259364); note: potency is the fitted concentration of half-maximal effect;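 note: wild-type HCT-116 cells with endogenous class I/II HDAC activity; nearly all actives have a fitted effect of over 45% in size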
How it was run: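 After a 2 hr compound incubation (37C, 5% CO2), HCT-116 cells seeded at 1,500/well the day before received HDAC-Glo reagent; signal read as luminescence after 30 min at room temperature.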

[14] = qHTS assay to identify small molecule HDAC inhibitors - cell viability counter screen (AID 1259365)
How it was run: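 Luminescence from CellTiter-Glo, developed 30min at room temperature, reports viability of wild-type HCT-116 cells treated 2hr with compounds at 37 C and 5% CO2 after overnight plating.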

[15] = qHTS assay to identify small molecule agonists of the sonic hedgehog signaling (Shh) pathway - cell viability counter screen (AID 1259366); note: nearly all actives have a fitted effect of over 50% in size; note: potency is the fitted concentration of half-maximal effect
How it was run: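 Cytotoxicity counter screen run in the same wells as the Shh reporter assay. NIH/3T3 cells carrying a Gli1 response element–driven luciferase were treated with DMSO-dissolved compounds for 24hr, and live-cell protease activity was measured with CellTiter-Fluor.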

[16] = qHTS assay to identify small molecule antagonists of the sonic hedgehog signaling (Shh) pathway - cell viability counter screen (AID 1259367); note: nearly all actives have a fitted effect of over 55% in size; note: potency is the fitted concentration of half-maximal effect
How it was run: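 Cytotoxicity was assessed in parallel with Shh reporter activity by measuring live-cell protease fluorescence (CellTiter-Fluor) in NIH/3T3 cells stably carrying Gli1-Luc, treated with compound under conditioned medium stimulation for 23 hr plus 1 hr reagent incubation.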

[17] = qHTS assay to identify small molecule agonists of the sonic hedgehog signaling (Shh) pathway (AID 1259368; calls by dose curve;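 note: NIH/3T3-derived 3T3Gli1-Luc cells carrying a stable Gli1-driven firefly luciferase reporter; series mostly up to about 92 µM; nearly all actives have a fitted effect of over 15% in size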)
How it was run: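 Stable NIH/3T3 Gli1-Luc reporter clone; 24 hr cpd exposure after a 4 hr settling period; luminescence endpoint.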

[18] = biological target: Estrogen receptor (Homo sapiens) (UniProt P03372); experiment: qHTS assay to identify small molecule antagonists of the estrogen receptor alpha (ER-alpha) signaling pathway using the BG1 cell line in the presence of 0.1 nM 17-beta-estradiol (AID 1259244); note: nearly all actives have a fitted effect of over 50% in size; note: potency is the fitted concentration of half-maximal effect
How it was run: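 Seeding of stripped-serum-adapted VM7Luc4E2 cells, 24 h attachment, compound transfer, then 0.1 nM final 17beta-estradiol; after 22 h incubation, ONE-Glo reagent and luminescence reading.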

[19] = A CellTox Green Cytotoxicity Assay to monitor cytotoxicity in HEK293 cells - 16 hour (AID 1224888); note: nearly all actives have a fitted effect of over 35% in size
How it was run: as §1

[20] = biological target: Androgen receptor (Homo sapiens) (UniProt P10275); experiment: qHTS assay to identify small molecule antagonists of the androgen receptor (AR) signaling pathway using the MDA cell line in the presence of 0.5 nM R1881 (AID 1259243); note: nearly all actives have a fitted effect of over 50% in size
How it was run: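 Cells: MDA-kb2 (MMTV-luc). Stimulus: 0.5 nM R1881. Time: 16 hr, 37C, no CO2. Detection: ONE-Glo luminescence after 30 min at RT.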

Measured: Potency

Sequence of Androgen receptor (Homo sapiens) (P10275 whole entry, looked up): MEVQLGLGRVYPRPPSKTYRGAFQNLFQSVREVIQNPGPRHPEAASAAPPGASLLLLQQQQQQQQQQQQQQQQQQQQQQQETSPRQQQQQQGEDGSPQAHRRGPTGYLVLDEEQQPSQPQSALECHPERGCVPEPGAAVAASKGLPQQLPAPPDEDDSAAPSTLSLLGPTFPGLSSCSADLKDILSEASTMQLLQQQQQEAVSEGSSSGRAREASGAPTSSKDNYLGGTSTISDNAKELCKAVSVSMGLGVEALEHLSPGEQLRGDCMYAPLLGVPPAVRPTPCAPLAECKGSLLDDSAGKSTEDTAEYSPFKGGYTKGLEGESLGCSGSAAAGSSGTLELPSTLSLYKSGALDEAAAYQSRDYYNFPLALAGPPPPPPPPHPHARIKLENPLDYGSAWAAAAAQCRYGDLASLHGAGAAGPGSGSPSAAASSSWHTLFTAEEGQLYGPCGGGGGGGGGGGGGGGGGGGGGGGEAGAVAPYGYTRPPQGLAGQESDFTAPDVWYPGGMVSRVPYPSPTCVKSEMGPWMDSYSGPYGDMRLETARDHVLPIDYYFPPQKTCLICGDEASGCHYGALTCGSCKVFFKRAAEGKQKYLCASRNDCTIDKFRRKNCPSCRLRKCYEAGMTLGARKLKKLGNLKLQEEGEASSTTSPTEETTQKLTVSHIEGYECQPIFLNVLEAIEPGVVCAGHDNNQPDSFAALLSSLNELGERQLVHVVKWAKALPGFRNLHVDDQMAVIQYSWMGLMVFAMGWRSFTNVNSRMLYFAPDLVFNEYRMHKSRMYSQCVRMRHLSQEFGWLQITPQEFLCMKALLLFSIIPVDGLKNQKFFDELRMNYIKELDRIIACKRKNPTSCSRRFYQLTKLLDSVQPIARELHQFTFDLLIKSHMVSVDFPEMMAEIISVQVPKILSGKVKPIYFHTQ
Sequence of Estrogen receptor (Homo sapiens) (P03372 whole entry, looked up): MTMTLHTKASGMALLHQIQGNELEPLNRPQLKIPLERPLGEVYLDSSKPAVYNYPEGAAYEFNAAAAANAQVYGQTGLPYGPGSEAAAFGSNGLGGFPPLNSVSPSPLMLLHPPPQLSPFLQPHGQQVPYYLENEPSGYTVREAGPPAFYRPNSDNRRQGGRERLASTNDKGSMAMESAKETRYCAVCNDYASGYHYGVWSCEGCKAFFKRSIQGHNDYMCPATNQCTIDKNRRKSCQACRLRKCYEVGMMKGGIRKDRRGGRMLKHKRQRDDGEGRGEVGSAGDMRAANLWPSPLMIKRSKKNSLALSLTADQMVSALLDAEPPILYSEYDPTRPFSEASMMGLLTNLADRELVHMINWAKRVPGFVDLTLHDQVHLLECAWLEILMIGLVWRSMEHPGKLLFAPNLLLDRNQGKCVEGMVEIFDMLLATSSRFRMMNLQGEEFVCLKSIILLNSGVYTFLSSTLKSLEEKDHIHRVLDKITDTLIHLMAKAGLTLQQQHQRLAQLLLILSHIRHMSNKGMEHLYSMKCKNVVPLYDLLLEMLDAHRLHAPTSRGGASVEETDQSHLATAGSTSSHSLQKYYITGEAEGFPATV

CC(C)[C@@H]1CC[C@@H](C)CC1=O
not listed: [18] | [19] | [20]
inactive: all other assays above

Nc1cc([N+](=O)[O-])ccc1C(=O)O
active: [13] 49.5 µM and 27.3 µM
not listed: [7] | [12] | [17] | [19] | [20]
inactive: all other assays above

CC(=O)O[C@]1(C(C)=O)CC[C@H]2[C@@H]3C=C(Cl)C4=CC(=O)CC[C@]4(C)[C@H]3CC[C@@]21C
active: [6] 21.8 µM | [8] 346 nM and 477 nM
not listed: [7] | [17] | [20]
inactive: all other assays above

C=C[C@H]1CN2CC[C@H]1C[C@H]2[C@H](O)c1ccnc2ccc(OC)cc12
54.9 µM (active) and inactive: [3]
not listed: [7] | [17] | [18] | [20]
inactive: all other assays above

CC1(C)O[C@@H]2C[C@H]3[C@@H]4C[C@H](F)C5=CC(=O)C=C[C@]5(C)[C@@]4(F)[C@@H](O)C[C@]3(C)[C@]2(C(=O)CO)O1
active: [8] 3.89 µM and 9.52 µM
not listed: [7] | [20]
inactive: all other assays above

CC1(C)NC(=O)N(c2ccc([N+](=O)[O-])c(C(F)(F)F)c2)C1=O
24.5 µM (active) and inactive: [6]
not listed: [7] | [18] | [19] | [20]
inactive: all other assays above

CN(Cc1cnc2nc(N)nc(N)c2n1)c1ccc(C(=O)N[C@@H](CCC(=O)O)C(=O)O)cc1
not listed: [6] | [7] | [17]
inactive: all other assays above

Cc1ccc([N+](=O)[O-])c(C)c1
17.4 µM (active) and inactive: [3]
38.9 µM (active) and inactive: [6]
30.9 µM (active) and inactive: [1]
6.11 µM (active) and inactive: [18]
not listed: [7] | [12] | [19] | [20]
inactive: all other assays above

C1COCCN1
not listed: [7] | [12] | [17] | [20]
inactive: all other assays above

C=CC(=O)OCCCC
not listed: [12] | [17] | [18] | [19] | [20]
inactive: all other assays above

CN(C)/N=N/c1nc[nH]c1C(N)=O
not listed: [7] | [17] | [20]
inactive: all other assays above

Clc1ccc(Sc2cc(Cl)c(Cl)cc2Cl)cc1
not listed: [12] | [18] | [19] | [20]
inactive: all other assays above

C=CCOC(=O)C(=C)C
not listed: [7] | [12] | [17] | [18] | [20]
inactive: all other assays above

CC1=CC(C)(C)Nc2ccccc21
not listed: [12] | [19] | [20]
inactive: all other assays above

O=C(O)c1cc(=O)[nH]c(=O)[nH]1
inactive and 16.8 µM (active): [16]
not listed: [5] | [17] | [20]
inactive: all other assays above

CC/C(=C(/CC)c1ccc(O)cc1)c1ccc(O)cc1
active: [6] 12.2 µM and 27.5 µM
not listed: [7] | [13] | [17] | [18] | [20]
inactive: all other assays above

IC(I)I
not listed: [7] | [17] | [18] | [20]
inactive: all other assays above

OC[C@@H](O)[C@@H](O[C@@H]1O[C@H](CO)[C@H](O)[C@H](O)[C@H]1O)[C@H](O)[C@@H](O)CO
not listed: [7] | [19] | [20]
inactive: all other assays above

O=C1CCc2ccccc2O1
inactive and 21.9 µM (active): [1]
not listed: [7] | [12] | [20]
inactive: all other assays above

C=C[Si](OCCOC)(OCCOC)OCCOC
not listed: [7] | [12] | [17] | [20]
inactive: all other assays above

CC(=O)[C@@]1(O)CC[C@H]2[C@@H]3C[C@H](C)C4=CC(=O)C=C[C@]4(C)[C@@]3(F)[C@@H](O)C[C@@]21C
27.5 µM (active) and inactive: [6]
active: [8] 347 nM and 1.34 µM
not listed: [5] | [20]
inactive: all other assays above

NCCN
not listed: [7] | [17] | [20]
inactive: all other assays above

OC[C@H]1O[C@@H]2O[C@H]3[C@H](O)[C@@H](O)[C@@H](O[C@H]4[C@H](O)[C@@H](O)[C@@H](O[C@H]5[C@H](O)[C@@H](O)[C@@H](O[C@H]6[C@H](O)[C@@H](O)[C@@H](O[C@H]7[C@H](O)[C@@H](O)[C@@H](O[C@H]1[C@H](O)[C@H]2O)O[C@@H]7CO)O[C@@H]6CO)O[C@@H]5CO)O[C@@H]4CO)O[C@@H]3CO
inactive and 25.7 µM (active): [16]
not listed: [7] | [19] | [20]
inactive: all other assays above

CC1(C)OC(=O)NC1=O
not listed: [7] | [18] | [20]
inactive: all other assays above

COc1ccc2nc(N)sc2c1
active: [13] 27.3 µM and 24.3 µM
inactive and 3.09 µM (active): [6]
not listed: [7] | [12] | [19]
inactive: all other assays above

COCCOCCOCCO
not listed: [7] | [12] | [18] | [19] | [20]
inactive: all other assays above

Cc1cccc(Nc2ccccc2C(=O)O)c1C
not listed: [5] | [7] | [17] | [18] | [19] | [20]
inactive: all other assays above

Nc1cc(Cl)c(N)c(Cl)c1
not listed: [5] | [12] | [17] | [20]
inactive: all other assays above

CCC(=O)O[C@H]1[C@H](O[C@@H]2[C@@H](C)[C@H](O[C@H]3C[C@@](C)(OC)[C@@H](O)[C@H](C)O3)[C@@H](C)C(=O)O[C@H](CC)[C@@](C)(O)[C@H](O)[C@@H](C)C(=O)[C@H](C)C[C@@]2(C)O)O[C@H](C)C[C@@H]1N(C)C
16.1 µM (active) and inactive: [15]
active: [16] 14.4 µM
28.9 µM (active) and inactive: [1]
not listed: [5] | [12] | [18] | [20]
inactive: all other assays above

O=C(CCCN1CCC(O)(c2ccc(Cl)cc2)CC1)c1ccc(F)cc1
49 µM (active) and inactive: [1] | [9]
active: [3] 21.9 µM | [6] 13.8 µM and 8.49 µM | [7] 13.8 µM and 9.52 µM
68.6 µM (active) and inactive: [15]
not listed: [5] | [12] | [18] | [19] | [20]
inactive: all other assays above
